Measured values from PubChem BioAssay (Tox21).
“And” between values parts separate entries of the source, which are not always exact repeats. Equal entries are not always repeated. Records with an inconclusive call do not appear. Entries that show only a call come without a potency. The source made the active and inactive calls. Calls come from the whole dose curve; as a rule, active = well fitted inhibition curve with a large enough effect in the repeat runs; inconclusive = weak or mixed curves; inactive = no such curve, though single readings can be large or run the other way.

Target: Cytochrome P450 3A4 (Homo sapiens) (UniProt P08684)
Sequence (P08684 whole entry, looked up): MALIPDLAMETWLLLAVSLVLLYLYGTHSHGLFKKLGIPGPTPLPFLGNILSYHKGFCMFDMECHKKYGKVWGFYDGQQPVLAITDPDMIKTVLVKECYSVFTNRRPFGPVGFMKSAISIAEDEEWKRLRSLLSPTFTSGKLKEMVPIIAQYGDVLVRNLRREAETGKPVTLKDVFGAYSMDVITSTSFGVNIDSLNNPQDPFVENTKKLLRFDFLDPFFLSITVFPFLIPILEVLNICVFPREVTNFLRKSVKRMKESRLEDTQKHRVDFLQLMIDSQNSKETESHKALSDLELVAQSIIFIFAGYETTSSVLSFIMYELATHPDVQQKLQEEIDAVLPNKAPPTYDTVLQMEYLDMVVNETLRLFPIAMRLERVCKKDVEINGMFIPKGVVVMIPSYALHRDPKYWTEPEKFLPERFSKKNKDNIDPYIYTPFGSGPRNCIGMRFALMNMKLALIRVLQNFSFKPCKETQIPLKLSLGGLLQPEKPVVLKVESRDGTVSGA
Assay: Cytochrome P450 Family 3 Subfamily A Member 4 (CYP3A4) small molecule antagonists: luciferase reporter qHTS assay (AID 1671201); note: nearly all actives have a fitted effect of over 50% in size
Conditions: P450-Glo CYP3A4 enzyme, luciferin luminescence, 1 h; series mostly up to 115 µM
Excerpt: National Center for Advancing Translational Sciences [NCATS]
U.S. Environmental Protection Agency [EPA]
National Institutes of Environmental Health Sciences [NIEHS]
National Toxicology Program [NTP]
U.S. Food and Drug Administration [FDA]
Cytochrome P450 (CYP) enzymes are membrane-bound hemeproteins that play a key role in metabolism of drugs and xenobiotics. Evaluation of the effect of chemicals on CYP isozymes is useful to minimize the adverse drug reactions and toxicities in drug development process. Tox21 chemicals were tested for their effect on CYP enzyme activities by using P450-Glo (TM) screening systems (Promega Corporation, Madison, WI). These systems provide a luminescent method containing proluciferin substrates and are converted to luciferin products by CYP isozymes. The luciferin products formed are detected with a luciferin detection reagent, and the amount of light produced is proportional to CYP activity. P450-Glo (TM) CYP3A4 screening system (Catalog. No. V9910) was used to detect the compounds that interfere in CYP3A4 activity. The positive control compound used for CYP3A4 assay is ketoconazole (Sigma-Aldrich, St. Louis, MO).
Tox21 Assay Protocol Summary:
Two ul of enzyme-substrate mix was dispensed into medium binding white/solid 1536-well plates (Greiner Bio-One North America Inc., Monroe, NC) using a BioRaptr Flying Reagent Dispenser (FRD, Beckman Coulter, Brea, CA). Compounds dissolved in DMSO and positive control (ketoconazole) were transferred to the assay plates at 23 nl using a Pintool station (Wako, San Diego, CA). The assay plates were incubated at room temperature for 10 min. Then 2 ul of NADPH regeneration solution was added to each well of the assay plates using an FRD and incubated at room temperature for 1 h. The reaction was stopped by adding 4 ul of detection reagent using an FRD and after 20 min incubation at room temperature the luminescence signal was measured using a ViewLux plate reader (Perkin Elmer, Shelton, CT). Data were expressed as relative luminescence units.
Potency is the fitted concentration of half-maximal effect.

| Compound | Potency |
| --- | --- |
| CC(=O)OC1CCCCC1 | inactive |
| C=C/C=C/C=C/CCCCC | 16.9 µM (active) |
| C=CC(=O)OCCN(CC)CC | inactive |
| COC(=O)CC#N | inactive |
| CC1CCCNC1 (stereo not given) | inactive |
| CSc1c(Cl)c(Cl)c(Cl)c(Cl)c1Cl | inactive |
| C1CC(COCC2CO2)CCC1COCC1CO1 (stereo not given) | inactive |
| O=c1cccc[nH]1 | inactive |
| Cc1cc2c(C(C)C)c(O)c(O)c(C=O)c2c(O)c1-c1c(C)cc2c(C(C)C)c(O)c(O)c(C=O)c2c1O | inactive |
| O=C(O)c1cccc(Cl)n1 | inactive |
| CCCCCCCC/C=C\CCCCCCCC(=O)OCCOC(=O)CCCCCCC/C=C\CCCCCCCC | 10.4 µM (active) |
| CC(C)(C)c1cc(CCC(=O)NCCCCCCNC(=O)CCc2cc(C(C)(C)C)c(O)c(C(C)(C)C)c2)cc(C(C)(C)C)c1O | 2.83 µM (active) |
| Cc1ccc(-n2[nH]c(C)c(N=Nc3cccc(-c4cccc(C(=O)O)c4)c3O)c2=O)cc1C | inactive |
| CCc1cccc(C)c1 | inactive |
| CCOC(=O)[C@@](C)(N)Cc1ccc(O)c(O)c1 | inactive |
| CCCC(O)C(O)CO (stereo not given) | inactive |
| Clc1cc(Cl)c(-c2c(Cl)c(Cl)cc(Cl)c2Cl)cc1Cl | inactive |
| CNC(=S)NN | inactive |
| CCCCCCCCCCCCCc1ccccc1 | inactive |
| CC1CNCC(C)O1 (stereo not given) | inactive |

| Compound | Potency |
| --- | --- |
| Cc1cncc(C)c1 | inactive |
| CCCCCCCC/C=C\CCCCCCCC(=O)N(C)CC(=O)O | inactive |
| CCCCCCCCCCOCC(O)CN (stereo not given) | inactive |
| CCCCCCCC(OC)OC | inactive |
| C=CC/C=C/C/C=C/C/C=C/C | inactive |
| CC(C)(c1cc(Br)c(OCCO)c(Br)c1)c1cc(Br)c(OCCO)c(Br)c1 | 49.2 µM (active) |
| O=C(c1ccccc1)c1cc(Cl)ccc1O | inactive |
| CC1(C)COCN1 | inactive |
| O=CC1CC1 | inactive |
| Cc1cnccn1 | inactive |
| CCCN(CCc1cccs1)[C@H]1CCc2c(O)cccc2C1 | inactive |
| C=C1C(C)(C)[C@@]2(Cl)C(Cl)[C@]1(Cl)C(Cl)(Cl)C2(Cl)Cl (stereo not given in full) | 0.985 µM (active) |
| CSc1ccc2c(c1)N(CCC1CCCCN1C)c1ccccc1S2 (stereo not given) | inactive |
| Cc1cc(=O)[nH]c(=O)[nH]1 | inactive |
| CCOC(OCC)C(=O)c1ccccc1 | inactive |
| NC(=O)c1ccccc1N | inactive |
| CCCC(=O)OCC(COC(=O)CCC)OC(=O)CCC | inactive |
| Cc1cccc(C)c1NC(=O)CN1CCN(CCCC(c2ccc(F)cc2)c2ccc(F)cc2)CC1 | inactive |
| O=C=NCc1cccc(CN=C=O)c1 | 4.25 µM (active) |
| CCCCCCCCCCCCOC(=O)c1cc(O)c(O)c(O)c1 | 17.8 µM (active) and 20 µM (active) |
